High-throughput results: PubChem, National Center for Advancing Translational Sciences (NCATS)
JMJD2A Tudor: qHTS Assay for Inhibitors of JMJD2A-Tudor Domain; Lysine-specific demethylase 4A (Homo sapiens), O75164; AlphaScreen JMJD2A-Tudor / H3K4me3 peptide binding; Potency, µM (series often up to 114 µM), inactives show top-dose activity change, negative = inhibition, most hits filed as inhibitors; 390,000 compounds, 4.4% hits; also: % is scaled to controls: 0 for no effect and ±100 for the full control effect; nearly all actives have a fitted effect of over 50% in size
Target sequence (O75164 whole entry, looked up, the tested form may be a part): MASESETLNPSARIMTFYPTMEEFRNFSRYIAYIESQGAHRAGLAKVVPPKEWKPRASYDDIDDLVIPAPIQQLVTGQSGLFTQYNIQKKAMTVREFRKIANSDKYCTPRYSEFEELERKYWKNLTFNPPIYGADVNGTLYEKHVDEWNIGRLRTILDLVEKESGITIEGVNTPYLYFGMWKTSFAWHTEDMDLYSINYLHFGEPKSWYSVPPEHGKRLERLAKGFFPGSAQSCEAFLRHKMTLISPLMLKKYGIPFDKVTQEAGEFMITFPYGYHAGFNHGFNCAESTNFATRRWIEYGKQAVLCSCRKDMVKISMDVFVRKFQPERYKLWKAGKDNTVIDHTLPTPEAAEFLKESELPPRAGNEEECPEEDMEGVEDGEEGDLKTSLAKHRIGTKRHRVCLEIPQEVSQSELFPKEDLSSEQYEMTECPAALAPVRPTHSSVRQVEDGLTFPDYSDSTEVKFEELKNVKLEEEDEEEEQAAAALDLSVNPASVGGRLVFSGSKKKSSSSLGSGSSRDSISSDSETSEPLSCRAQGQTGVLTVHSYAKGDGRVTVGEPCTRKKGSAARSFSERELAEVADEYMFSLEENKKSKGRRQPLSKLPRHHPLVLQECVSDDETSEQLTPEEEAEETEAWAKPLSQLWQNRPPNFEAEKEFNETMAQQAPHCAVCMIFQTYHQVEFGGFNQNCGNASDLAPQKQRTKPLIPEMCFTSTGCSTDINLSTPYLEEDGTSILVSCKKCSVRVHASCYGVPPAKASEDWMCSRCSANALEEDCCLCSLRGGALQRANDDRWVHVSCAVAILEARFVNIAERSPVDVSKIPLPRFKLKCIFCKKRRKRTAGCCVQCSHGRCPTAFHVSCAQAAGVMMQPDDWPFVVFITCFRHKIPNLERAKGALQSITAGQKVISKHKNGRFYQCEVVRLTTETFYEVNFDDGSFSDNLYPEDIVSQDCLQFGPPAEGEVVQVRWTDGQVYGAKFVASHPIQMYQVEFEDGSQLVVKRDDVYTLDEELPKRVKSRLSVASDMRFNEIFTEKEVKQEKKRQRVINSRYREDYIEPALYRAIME
ALOX12 inh: Primary qHTS assay for inhibitors of human arachidonate 12S-lipoxygenase (ALOX12): Round 2. Polyunsaturated fatty acid lipoxygenase ALOX12 (Homo sapiens), P18054. purified 12hLO, xylenol orange hydroperoxide absorbance. Potency, µM (doses to about 108 µM), inactives show at the highest dose activity change, negative = inhibition, hits mostly inhibitors. 580,000 compounds, 1.1% hits. AID 1671190, 2021; also: % is scaled to controls: 0 for no effect and ±100 for the full control effect
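Purified human 12hLO (150 nM final) in 25 mM Hepes, 0.01% Triton X-100, pH 7.0 was preincubated 15 min at room temperature with compound. Then 40 uM arachidonic acid was added, 30 min. Hydroperoxide was read by Fe-XO absorbance ratio 573/405 nm.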
G9a block: qHTS Assay for Inhibitors of Histone Lysine Methyltransferase G9a | Histone-lysine N-methyltransferase EHMT2 (Homo sapiens), Q96KQ7 | Potency, µM (top dose mostly 102 µM), inactives show at the highest dose activity, negative = inhibition, most hits filed as inhibitors | G9a H3K9 monomethylation, AlphaScreen, 2 h | 350,000 compounds, 8.8% hits | AID 504332, 2011; also: % is scaled to controls: 0 for no effect and ±100 for the full control effect; nearly all actives have a fitted effect of over 75% in size
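Methyltransferase reactions run at room temperature for 2 h (20 nM enzyme, 500 nM biotin-H3K9 peptide, 20 uM SAM) after a 15 min compound preincubation; product detected by AlphaScreen beads and anti-H3K9me1 antibody.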
BAZ2B block: qHTS Assay for Inhibitors of BAZ2B; 360,000 compounds, 4.4% hits; AlphaScreen BAZ2B-H3K14Ac peptide displacement; Potency, µM (highest dose often 114 µM), for inactives: at the top dose activity change, negative = inhibition, usual class: inhibitors; also: % is scaled to controls: 0 for no effect and ±100 for the full control effect; nearly all actives have a fitted effect of over 60% in size
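AlphaScreen luminescence quantifies BAZ2B engagement of H3K14Ac peptide; the protein and biotinylated peptide are both at 50 nM final, buffer PBS pH 7.4 with 0.01% Tween-20, all steps at room temperature.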
PLK1 PBD block: qHTS for Inhibitors of PLK1-PDB (polo-like kinase 1 - polo-box domain): Primary Screen. Serine/threonine-protein kinase PLK1 (Homo sapiens), P53350. Plk1 PBD binding of FITC phosphopeptide, fluorescence polarization. Potency, µM, inactives show max response, negative = inhibition, hits mostly inhibitors. 360,000 compounds, 2.8% hits. AID 720504, 2013; also: series mostly up to about 57 µM; % is scaled to controls: 0 for no effect and ±100 for the full control effect; nearly all actives have a fitted effect of over 65% in size
HP1b binding inh: HTS for Inhibitors of HP1-beta Chromodomain Interactions with Methylated Histone Tails. Chromobox protein homolog 1 (Homo sapiens), P83916. AlphaScreen HP1-beta / biotin-H3K9me3 peptide binding. Potency, µM (series often up to 114 µM), without a hit: at the top dose activity change, negative = inhibition, actives largely listed as inhibitors. 390,000 compounds, 0.56% hits; also: nearly all actives have a fitted effect of over 70% in size
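HP1-beta protein (50 nM final) preincubated 30 min at room temperature with biotinylated H3(1-18)K9me3 peptide (50 nM) in PBS pH 7.4, 0.01% Tween-20, then compound added for 30 min. AlphaScreen streptavidin donor/nickel chelate acceptor beads (10 ug/mL final), 30 min dark, luminescence read.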
Starred values were filed as active, the others as inactive; ? = inconclusive; . = no result given; ! = not active in a repeat; [ ] = remark or other dose. In the library only some 9% were active in any assay of this set; here they are far more common. Calls follow the shape of the dose curve; as a rule, active = well fitted curve in the direction sought with a large enough effect; inconclusive = small, poorly fitted or top-dose-only effect, or another doubt; inactive = no such curve, though single readings can be large; an effect the other way counts as inactive or inconclusive. Potency is read from the fitted curve at half-maximal effect.

SMILES	JMJD2A Tudor	ALOX12 inh	G9a block	BAZ2B block	PLK1 PBD block	HP1b binding inh
COc1cc(/C=C2\C(=O)N(c3ccccc3)N=C2C)ccc1Oc1ccc([N+](=O)[O-])cc1[N+](=O)[O-]	25µM*	-9%	?	45µM*	3.8µM*	?
COc1ccc(Nc2nc(C(=O)N(CCO)Cc3ccccc3)cs2)cc1	-31%	?	45µM*	50µM*	-5%	17%
O=C(Nc1ccc(Cl)cc1)Nc1ccccc1CC[N+](=O)[O-]	22µM*	-2%	-43%	-28%	3.4µM*	-8%
C/C(Cn1cnc([N+](=O)[O-])n1)=N\NC(=O)c1ccc(F)cc1	-16%	?	20µM*	-2%	-1%	37%
Cc1ccc(Nc2ccccc2)cc1	-29%	14%	-13%[59 µM]	14%	0%	16%
Cn1nnnc1SCC(=O)Nc1ccc(Cl)cn1	-14%	0%	-4%	-12%	-3%	36%
O=C(C[C@H]1C[C@H](C(=O)N2CCOCC2)[C@@]2(CCC3CCCC3)c3[nH]c4cc(-c5ccco5)ccc4c3CCN2C1=O)NCCN1CCOCC1	-26%	45µM*	.	.	-3%	?
O=C(O)CCc1ccc(-c2ccccc2)n1CC(=O)O	?	3%	?	-19%	-1%	9%
Cc1oc2ncn(C)c(=O)c2c1C(=O)Nc1ccccn1	-4%	0%	-1%[59 µM]	0%	.	39%
O=S(=O)(NCc1cc(-c2ccccc2Cl)no1)c1ccc(Cl)cc1	?	?	43%	5%	3.8µM*	?
CC(Oc1ccc(Br)cc1)C(=O)N(C)CC(=O)Nc1ccc(N2CCOCC2)cc1 (configuration not stated)	-31%	13%	50µM*	-10%	1%	20%
CCc1ccc(O)c(-c2cc(C(=O)Nc3cccnc3)[nH]n2)c1	-7%[11.4 µM]	-3%	14%	-12%	27µM*	-11%
Cc1cccc(C)c1OCCCCN1CCNCC1	6.3µM*	?	25µM*	?	-5%	-9%
O=C(CSc1nnc(-c2ccc(Cl)cc2)n1Cc1ccco1)Nc1ccc2c(c1)OCCO2	-33%	-24%	45µM*	-1%	-6%	3%
CNc1ncnc2sc(-c3ccccc3)cc12	-5%	1%	-3%	11%	-19%	32%
O=[N+]([O-])c1ccccc1S(=O)(=O)N1CCN(C2CCCC2)CC1	1.8µM*	-14%	.	79µM*	1%	?
Cc1cccc(N2CCN(C(=O)CCC(=O)N3CC(C)Oc4ccc(C)cc43)CC2C)c1 (configuration not stated)	?	13%	45µM*	?	-7%	-10%
Cc1nnc(NC(=O)CCC(=O)NCc2cccs2)s1	?	0%	-10%[59 µM]	-34%	-10%	35%
CCOC(=O)C1CCCN(c2c(NCCN3CCCCC3CC)c(=O)c2=O)C1 (configuration not stated)	-1%	0%[57.4 µM]	-3%	3%	-1%	27%
N=C(N)S/C=C\C(=O)O	.	?	25µM*	.	.	.
Cc1ccc(CN(C(=O)COc2ccc([N+](=O)[O-])cc2)C2CCS(=O)(=O)C2)o1 (configuration not stated)	-18%	7%	?	-27%	-9%	52%
Cc1ccc(S(=O)(=O)N2[C@@H](c3ccccc3)C(C(=O)O)=CC[C@H]2c2ccc(Cl)c(Cl)c2)cc1	-14%	?	24%[2.33 µM]	?	?	30%
Cc1ccc(S(=O)(=O)Nc2ccc(Cl)c3cccnc23)cc1C(=O)O	.	20%	.	.	.	.
CCc1ccc(CNC(=O)C2CCN(c3cc(C(F)(F)F)ncn3)CC2)cc1	.	11%	.	.	.	.
COc1ccc(NC(=O)c2sc3nc4c(c(-c5ccco5)c3c2N)CCCCC4)c(OC)c1	.	47%	.	.	.	.
SMILES	JMJD2A Tudor	ALOX12 inh	G9a block	BAZ2B block	PLK1 PBD block	HP1b binding inh
CC(=O)Nc1scc(C)c1-c1nc2ccccc2s1	74%	?	54%	48%	-5%	123%
O=C(NNc1ccc([N+](=O)[O-])cc1[N+](=O)[O-])c1ccco1	?	.	40µM*	40µM*	-21%	?
CCNC(=S)NNC(=O)CSc1nc2ccccc2n1C	89µM*	120%	.	-11%	-15%	27%
CC(=O)Oc1ccc(-c2ccc(C(=O)OCC(=O)c3c(N)n(C)c(=O)n(C)c3=O)cc2)cc1	5%	294%	.	.	3%	39%
CCN(CC)c1ccc(NS(=O)(=O)c2ccc(OC)cc2)cc1	-3%	-17%	16µM*	40µM*	-2%	25%
Cc1ccc(S(=O)(=O)c2c(N)n(CCCO)c3nc4ccccc4nc23)cc1	-2%	?	17%	56µM*	-13%	45%
Cc1ccc(C(=O)NC2(C(Cl)Cl)N=C(c3ccccc3)N=C2N)cc1 (configuration not stated)	-7%	-5%	-1%	4%	-19%	10%
CCN(CC)C(=O)CSc1ncccc1-c1nc2ccccc2[nH]1	-14%	-28%	50µM*	-12%	-3%	34%
Cc1ccc(NC(=O)Cc2c[nH]c3ccccc23)cc1S(=O)(=O)N1CCCCCC1	-19%	-7%	25µM*	-39%	-2%	28%
Cc1ccccc1CSc1nnc(-c2cccs2)n1Cc1ccco1	-33%	0%	-32%[0.0925 µM]	?	-4%	20%
O=C(NCCNC(=O)c1ccccc1O)c1ccccc1O	-21%	10%	-9%[0.501 µM]	?	3%	29%
Cc1cc(C)c(C)c(OCC(=O)N2CCOCC2)c1	2%	13%	-8%[59 µM]	-2%	-4%	36%
Cc1onc(-c2c(Cl)cccc2Cl)c1C(=O)NC(=S)Nc1sc2c(c1C(N)=O)CCC(C)C2 (configuration not stated)	?	-20%	45µM*	1%	?	-6%
O=C(O)c1cc(Nc2cc(Cl)c3nonc3c2[N+](=O)[O-])ccc1O	-32%	?	35µM*	?	4.7µM*	9%
COc1ccc(-n2nnnc2C(C2CC2)N2CCN(C/C=C/c3ccccc3)CC2)cc1 (configuration not stated)	.	40µM*	.	.	-6%	.
